Measured values from PubChem BioAssay.
The source made the active and inactive calls. Unless noted, the rule behind the calls is not given here.

Assays:
[1] = HepG2 liver cancer cell viability effects, profiling panel, resazurin fluorescence, 24 h, PK04 Diversity Set (AID 1172); details: higher = more signal
[2] = basal S. cerevisiae growth modulation, no modifier, primary screen, OD600, strain BY4716, 24 h, basal condition (AID 1173); details: OD600, 24 h, higher = more signal, called active from +8 up or from −8 down
[3] = MM1S myeloma cell viability, profiling panel, resazurin fluorescence, basal, 24 h, PK04 Diversity Set (AID 1174); details: higher = more signal, called active from +8 up or from −8 down;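 note: MM1S multiple myeloma cell line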
[4] = target: Dihydroorotate dehydrogenase (quinone), mitochondrial (Plasmodium falciparum (isolate 3D7)) (UniProt Q08210); assay: PfDHODH enzyme inhibitors, primary screen, biochemical, C-terminal His tag, absorbance 600 nm (AID 1175); details: DCIP absorbance 600 nm, higher = more signal, called active from +8 up or from −8 down;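 note: recombinant parasite enzyme with a five histidine tag at its C terminus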
[5] = P. aeruginosa biofilm formation inhibitors, primary screen, strain PAO1, LB-PBS medium, absorbance 600 nm (AID 1176); details: P. aeruginosa PAO1 growth/biofilm, A600, 12 h; higher = more signal
[6] = S. cerevisiae RM11-1a growth modifiers, primary screen, strain RM11-1a, OD600, basal, 24 h (AID 1177); details: OD600, 24 h, higher = more signal, called active from +8 up or from −8 down;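 note: cultures grown under basal conditions with no added stressor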
[7] = E. coli acrAB mutant growth effects, primary screen, E. coli filamentation inducers, strain DRC39, OD650, 24 h (AID 1178); details: higher = more signal, called active from +8 up or from −8 down;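 note: growth measured as culture turbidity by optical density at 650 nm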
[8] = E. coli acrAB mutant growth effects, primary screen, E. coli filamentation inducers, strain DRC39, OD650, 48 h (AID 1179);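 note: screen aims at cell division blockers that make cells filament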; details: E. coli DRC39 delta-acrAB growth, higher = more signal, called active from +8 up or from −8 down
[9] = RPMI8226 myeloma cell viability, profiling panel, resazurin fluorescence, basal, 24 h, PK04 Diversity Set (AID 1180); details: higher = more signal;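 note: RPMI8826 multiple myeloma cell line at 5000 cells per well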
[10] = target: E3 ubiquitin-protein ligase XIAP (Homo sapiens) (UniProt P98170); assay: XIAP binders, primary screen, biophysical, small-molecule microarray, fluorescence 635 nm (AID 1181); details: small-molecule microarray binding, higher = more signal;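 note: score merges 667 nm emission and signal to noise over triplicate slides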
[11] = system: XIP peptide (Xip251-270) binding; assay: small-molecule binders of XIP peptide, primary screen, biochemical, small-molecule microarray, fluorescence 635/667 nm, 0.1 µg/mL protein (AID 1182); details: fluorescent protein binding, 635 nm, higher = more signal, called active from +8 up or from −8 down
[12] = system: XIP peptide (Xip251-270); assay: small-molecule binders of XIP peptide, primary screen, biochemical, small-molecule microarray, fluorescence 635/667 nm, 0.5 µg/mL protein (AID 1183); details: small-molecule microarray binding, fluorescence 635 nm; higher = more signal
[13] = Plasmodium falciparum growth inhibition, primary screen, strain 3D7, DAPI fluorescence, 100 nL (AID 1184);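 note: parasites grown inside human red blood cells in medium with human serum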; details: P. falciparum 3D7 growth, 3 d, higher = more signal
[14] = target: Homeobox protein Hox-A13 (Mus musculus) (UniProt Q62424); assay: inhibitors of HoxA13-DNA binding, primary screen, biochemical, fluorescence polarization, labeled oligonucleotide (AID 1185); details: 15 min, higher = more signal, called active from +8 up or from −8 down
[15] = inhibitors of hydroxyurea-induced Chk1 phosphorylation, primary screen, imaging, HeLa, phospho-Chk1 antibody, percent positive cells (AID 1186); details: hydroxyurea-induced phospho-Chk1 immunofluorescence imaging, higher = more signal
[16] = inhibitors of hydroxyurea-induced Chk1 phosphorylation, primary screen, imaging, HeLa, phospho-Chk1 nuclear intensity (AID 1187); details: hydroxyurea-induced phospho-Chk1 immunofluorescence imaging, higher = more signal

Chain of E3 ubiquitin-protein ligase XIAP (Homo sapiens) (P98170 whole entry, looked up): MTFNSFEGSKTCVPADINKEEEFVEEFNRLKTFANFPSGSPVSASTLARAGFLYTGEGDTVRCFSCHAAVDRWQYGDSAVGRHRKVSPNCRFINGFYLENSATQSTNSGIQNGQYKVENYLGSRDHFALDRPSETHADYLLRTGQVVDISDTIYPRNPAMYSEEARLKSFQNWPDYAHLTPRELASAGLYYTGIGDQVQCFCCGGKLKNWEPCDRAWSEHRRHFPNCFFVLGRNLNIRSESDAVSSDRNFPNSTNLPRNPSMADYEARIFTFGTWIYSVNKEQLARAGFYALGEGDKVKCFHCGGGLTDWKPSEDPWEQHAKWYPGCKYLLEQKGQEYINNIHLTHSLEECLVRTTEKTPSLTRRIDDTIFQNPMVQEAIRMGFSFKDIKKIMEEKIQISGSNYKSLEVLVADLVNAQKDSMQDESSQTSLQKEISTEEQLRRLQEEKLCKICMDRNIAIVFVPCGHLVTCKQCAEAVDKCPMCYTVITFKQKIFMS
Chain of Homeobox protein Hox-A13 (Mus musculus) (Q62424 whole entry, looked up): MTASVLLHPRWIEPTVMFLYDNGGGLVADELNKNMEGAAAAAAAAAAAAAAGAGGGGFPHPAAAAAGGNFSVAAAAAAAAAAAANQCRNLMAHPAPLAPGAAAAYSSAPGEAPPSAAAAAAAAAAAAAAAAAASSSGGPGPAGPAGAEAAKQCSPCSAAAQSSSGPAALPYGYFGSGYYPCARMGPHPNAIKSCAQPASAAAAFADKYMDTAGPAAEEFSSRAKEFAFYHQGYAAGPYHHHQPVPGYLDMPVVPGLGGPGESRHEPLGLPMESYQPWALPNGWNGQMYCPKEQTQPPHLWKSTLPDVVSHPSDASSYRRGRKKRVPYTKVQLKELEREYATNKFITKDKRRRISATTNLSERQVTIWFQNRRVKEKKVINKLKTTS
Chain of Dihydroorotate dehydrogenase (quinone), mitochondrial (Plasmodium falciparum (isolate 3D7)) (Q08210 whole entry, looked up): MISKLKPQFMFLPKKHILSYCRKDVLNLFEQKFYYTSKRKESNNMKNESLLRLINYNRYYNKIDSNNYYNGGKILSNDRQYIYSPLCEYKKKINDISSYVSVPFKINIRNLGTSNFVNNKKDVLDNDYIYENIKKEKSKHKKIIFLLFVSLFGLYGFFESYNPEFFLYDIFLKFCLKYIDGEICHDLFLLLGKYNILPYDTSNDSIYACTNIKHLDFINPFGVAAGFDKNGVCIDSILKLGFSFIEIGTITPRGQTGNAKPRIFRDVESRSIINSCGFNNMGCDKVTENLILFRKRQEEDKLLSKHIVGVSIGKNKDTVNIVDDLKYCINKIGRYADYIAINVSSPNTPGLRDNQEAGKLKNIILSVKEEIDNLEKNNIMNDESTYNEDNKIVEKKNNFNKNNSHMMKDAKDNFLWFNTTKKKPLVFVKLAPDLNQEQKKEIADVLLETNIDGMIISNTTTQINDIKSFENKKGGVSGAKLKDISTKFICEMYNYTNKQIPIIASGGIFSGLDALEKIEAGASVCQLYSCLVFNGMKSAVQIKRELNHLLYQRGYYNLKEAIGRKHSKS

Compound	z-score [1]	z-score [2]	z-score [3]	composite z-score [4]	z-score [5]	z-score [6]	z-score [7]	z-score [8]	z-score [9]	composite z-score [10]	composite z-score [11]	composite z-score [12]	z-score [13]	z-score [14]	z-score [15]	z-score [16]
COCCOC(=O)N1C(=O)[C@@]2(c3ccccc31)[C@H](c1ccc(O)cc1)N1[C@H](c3ccccc3)[C@H](c3ccccc3)OC(=O)[C@H]1[C@@H]2C(=O)N1CCCCCCC1	0.0454	-0.712 (inactive)	0.0065 (inactive)	0.161 (inactive)	1.57 (inactive)	-0.122 (inactive)	-0.391 (inactive)	-1.88 (inactive)	0.248	0.587	4.66 (inactive)	0.91	-1.01	0.899 (inactive)	-0.0437 (inactive)	0.157 (inactive)
COC(=O)[C@@]1(Cc2ccc(F)cc2)[C@H]2c3cc(C(=O)N4CCCC4)n(Cc4cc(F)cc5c4OCOC5)c3C[C@H]2CN1C(=O)c1ccccc1	-1.29	1.9 (inactive)	-0.931 (inactive)	-0.224 (inactive)	-0.25 (inactive)	1.31 (inactive)	0.462 (inactive)	-1.11 (inactive)	-2.88	0.334	0.602 (inactive)	0.53	-1.6	-4.07 (inactive)	-0.142 (inactive)	-0.121 (inactive)
COC(=O)C1(Cc2ccccc2)C=C2C(=C(C)C(=O)C2C)CN1 (stereo not drawn)	-0.896	1.1 (inactive)	-0.86 (inactive)	-1.98 (inactive)	0.452 (inactive)	-0.527 (inactive)	0.858 (inactive)	1.2 (inactive)	-0.625	-0.168	-0.217 (inactive)	0.943	0.235	-5.82 (inactive)	0.0869 (inactive)	0.244 (inactive)
